In PubChem BioAssay AID492992 (Johns Hopkins Ion Channel Center, 2010):
The campaign covered roughly 4,900 compounds. About 2,100 (43%) were called active.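 The calls were made as follows: active = thallium signal inhibited by more than 5 SD of the compound-free buffer control wells, on both duplicate plates; inactive = the rest.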 So high a share suggests a set chosen from earlier hits. Only a sample is shown.

target: Potassium channel subfamily K member 9 (Homo sapiens) (UniProt Q9NPC2); assay: KCNK9 potassium channel inhibitors, confirmation, HEK293 cells, thallium flux, duplicate (AID 492992); conditions: FluxOR thallium flux fluorescence, at 10 µM; hits give high values;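 as to inhibition: 0% = assay buffer control wells without compound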
Sequence (Q9NPC2 whole entry, looked up): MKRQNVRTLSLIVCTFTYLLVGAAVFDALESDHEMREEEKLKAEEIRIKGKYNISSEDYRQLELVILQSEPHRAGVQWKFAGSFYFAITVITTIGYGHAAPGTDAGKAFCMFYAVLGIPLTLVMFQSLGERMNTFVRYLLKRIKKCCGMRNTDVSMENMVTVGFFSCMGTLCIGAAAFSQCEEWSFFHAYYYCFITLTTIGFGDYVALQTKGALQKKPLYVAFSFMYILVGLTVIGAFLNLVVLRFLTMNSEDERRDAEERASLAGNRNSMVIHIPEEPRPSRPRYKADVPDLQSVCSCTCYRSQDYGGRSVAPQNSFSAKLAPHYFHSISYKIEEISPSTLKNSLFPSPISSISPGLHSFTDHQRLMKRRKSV

| SMILES | inhibition |
| --- | --- |
| COc1ccc(C2CC(c3cccs3)=Nc3ccccc3S2)cc1OC (configuration not stated) | 40.5% (active) |
| Cc1ccc(S(=O)(=O)N2CCN(C(=O)COC(=O)c3c(C)cc(C)cc3C)CC2)c(C)c1 | inactive |
| Cc1ccc(C)c(NC(=S)NNC(=S)Nc2ccc(C(C)C)cc2)c1 | inactive |
| Cc1ccc(C2=Nc3c(ccc4ccccc34)C(c3ccncc3)=NN2)cc1 | 68.5% (active) |
| Cc1ccccc1CSCCNC(=O)c1ccc(N(C)S(=O)(=O)c2ccccc2)cc1 | inactive |
| COc1cccc(-c2cc3nc4c(c(N5CCC6(CC5)OCCO6)n3n2)CCCC4)c1 | inactive |
| COc1cccc(COc2ccc(N(C)S(=O)(=O)c3ccccc3)cc2)c1 | 50% (active) |
| CC1CCN(C(=S)c2ccc(-c3ccc(Cl)cc3Cl)o2)CC1 | inactive |
| COc1cccc(COC(=O)C2CCN(S(=O)(=O)c3ccc(Cl)cc3)CC2)c1OC | inactive |
| O=C(OCC(=O)N(CCc1ccccc1)Cc1ccccc1)c1ccccc1[N+](=O)[O-] | 58.5% (active) |
| CC1(C)CC(=O)CC2(C1)NCC(c1ccccc1Cl)c1c2[nH]c2ccccc12 (configuration not stated) | 66.5% (active) |
| Cc1ccc(CN(N=Nc2nonc2N)c2nonc2N)c(C)c1 | 68.5% (active) |
| Cc1cccc(NC(=O)N(Cc2cc3cc(C)cc(C)c3[nH]c2=O)CC2COCCO2)c1 (configuration not stated) | inactive |
| C[C@@]12C(=O)N(c3cccc(Br)c3)C(=O)N1[C@H](c1ccc(Cl)cc1)[C@@H]1C(=O)N(C3CCCCC3)C(=O)[C@@H]12 | inactive |
| CCOc1cccc(OCCCOc2cccc3cccnc23)c1 | inactive |
| CCC1=NN(C(=O)Cc2ccc([N+](=O)[O-])cc2)C(O)(c2ccc(Br)cc2)C1 (configuration not stated) | 65% (active) |
| CCOc1ccc(CN(Cc2ccco2)C(c2cccs2)c2nnnn2C(C)(C)C)cc1 (configuration not stated) | 60.5% (active) |
| Cc1cccc(N(C)C(=O)CN2C(=O)COc3ccc(S(=O)(=O)N4CCCCCC4)cc32)c1 | inactive |
| CCC/C=C(\CCC)C(NC(=O)Cc1ccccc1)c1ccc(C(=O)OC)cc1 (configuration not stated) | 67% (active) |
| CCCCCC(O)c1cccc(OCc2ccc3ccccc3n2)c1 (configuration not stated) | 74.5% (active) |
| CC1=CC(C)(C)N(C(=O)CSc2nnc(-c3ccccc3)o2)c2ccc(C)cc21 | inactive |

| SMILES | inhibition |
| --- | --- |
| CCOC(=O)C(C)Sc1nc2ccccc2c(=O)n1CC1CCCCC1 (configuration not stated) | 40.5% (active) |
| COc1ccc(C2CC(c3cccs3)=NN2c2ccccc2)cc1 (configuration not stated) | 50% (active) |
| CCC(c1nnnn1Cc1ccco1)N(CCc1ccccc1)Cc1cc2cccc(C)c2[nH]c1=O (configuration not stated) | 47% (active) |
| COC(=O)c1cc(NC2c3ccccc3C(=O)N2c2ccc(Cl)cn2)cc(C(=O)OC)c1 (configuration not stated) | 29.5% (active) |
| O=C(NCc1ccco1)c1ccc(NS(=O)(=O)c2cccc([N+](=O)[O-])c2)cc1 | inactive |
| COc1cccc(-c2nn(C)c3sc(C(=O)N4CCN(c5ccccc5)CC4)cc23)c1 | inactive |
| COc1ccccc1N1CCN(c2ncnc3sc(C)c(-c4ccccc4)c23)CC1 | 56% (active) |
| CCn1cnc2scc(-c3ccc(C)c(C)c3)c2c1=O | inactive |
| Cc1ccc(Cn2ccc(NC(=O)c3cc(C(C)C)on3)n2)cc1 | inactive |
| CCCCOC(=O)CCCc1ccc([N+](=O)[O-])cc1[N+](=O)[O-] | inactive |
| O=C(NC(=S)Nc1ccccc1C(=O)O)c1ccc(-c2ccc(Br)cc2)o1 | inactive |
| C=CCN(N=Nc1cccc([N+](=O)[O-])c1)c1cccc([N+](=O)[O-])c1 | 57.5% (active) |
| Cc1cc(C)cc(NC(=O)CSCc2cnn(-c3ccccc3)c2-n2cccc2)c1 | inactive |
| CN(CCC(=O)Nc1cc(S(=O)(=O)N(C)C)ccc1Cl)CC(=O)Nc1ccc(F)cc1 | 51.5% (active) |
| Clc1ccc(COn2c(-c3ccc(Cl)cc3Cl)nc3ncccc32)cc1 | 41% (active) |
| COC(=O)c1sc(-c2ccc(C(C)(C)C)cc2)cc1NC(=O)/C=C/C(=O)O | inactive |
| CCCC1=Nc2cc(C(=O)NCc3ccco3)ccc2Sc2ccccc21 | 31.5% (active) |
| Cc1ccc(OCc2cc(C(=O)N(C)CCc3ccccc3)no2)cc1C | inactive |
| CCCOc1ccc2c3c(c(=O)oc2c1OCCC)CCC3 | 66.5% (active) |
| O=S(=O)(c1ccc(F)cc1)N1CCN(Cc2ccccc2C(F)(F)F)CC1 | inactive |
| COC(=O)C1=C(Nc2ccc(C)cc2)C=C(C)C(C(=O)OC)C1c1ccc(F)cc1 (configuration not stated) | 36% (active) |

| SMILES | inhibition |
| --- | --- |
| O=C1CC(c2ccccc2)=NN1c1ccc([N+](=O)[O-])cc1 | inactive |
| O=C(C[C@H]1C(=O)N(c2ccc(F)c(F)c2)C[C@@H]1Cc1ccccc1)Nc1ccccc1 | 39% (active) |
| CCOc1ccc(OCc2ccc(C(=O)Nc3cccc(C)n3)o2)cc1 | inactive |
| CN(C)c1ccc(C(CNC(=O)c2ccc(F)cc2)c2c[nH]c3ccccc23)cc1 (configuration not stated) | inactive |
| COc1ccc2c(c1)C(c1cccs1)=NNC(c1cccnc1)=N2 | 43% (active) |
| O=C(Nc1ccc(Cl)c(Cl)c1)N1CC=C(c2ccccc2)CC1 | 30% (active) |
| Cc1ccc(N2CCN(S(=O)(=O)c3ccc(F)cc3)CC2)c(C)c1 | inactive |
| Clc1ccc(CSc2nnc(/C=C/c3ccccc3)o2)c(Cl)c1 | inactive |
| COc1ccc(C(=O)C2CCCN(C(=O)c3ccc(OC)o3)C2)c(C)c1 (configuration not stated) | inactive |
| CN(c1ccccc1)S(=O)(=O)c1cccc(NC(=O)Cc2c(F)cccc2Cl)c1 | 67.5% (active) |
| COc1ccc(-c2noc(CSc3ccc(C)cc3)n2)cc1 | inactive |
| O=C(Nn1c(SCc2ccc([N+](=O)[O-])cc2)nc2ccccc2c1=O)c1ccc(F)cc1 | 65% (active) |
| CC(C)(C)C1CCC(C(=O)NCC(c2cccs2)N2CCOCC2)CC1 (configuration not stated) | inactive |
| Cc1ccc(NC(=O)c2cc([N+](=O)[O-])ccc2Cl)c(O)c1 | 58.5% (active) |
| COc1cc(Cl)c(S(=O)(=O)N2CCN(Cc3ccc4c(c3)OCO4)CC2)cc1Cl | inactive |
| CCOc1ccccc1NC(=O)C1CCCN(S(=O)(=O)c2ccccc2)C1 (configuration not stated) | inactive |
| Brc1ccc(C2CC(c3ccccc3)=Nc3ccccc3N2)cc1 (configuration not stated) | 61.5% (active) |
| CC1(C)CC(N2CCN(C(c3ccccc3)c3ccccc3)CC2)=CC(=[N+]2CCCCC2)C1 | 68% (active) |
| CCCCNC(=S)N/N=C1\CCCCc2ccccc21 | inactive |
| COc1cccc(OC)c1C(=O)Nc1sc2c(c1C(N)=O)CCCC2 | 33% (active) |
